ALR inh = inhibitors of human ALR sulfhydryl oxidase, primary screen, biochemical, H2O2 detection, HRP-luminol luminescence, single point. FAD-linked sulfhydryl oxidase ALR (Homo sapiens), P55789. purified ALR, DTT oxidation. 290,000 compounds, 3.8% hits. inhibition, % (concentration not given with the values). AID 485317, 2010;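 active = mean replicate inhibition above about 79%, with every replicate also reaching it, limit read from the data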
AI-2 QS mod = Vibrio harveyi AI-2 quorum sensing modulators, primary screen, JMH597 strain, luminescence/OD600 ratio. AID 2094, 2009. 300,000 compounds, 0.4% hits. activity change, % at 7.5 µM. Vibrio harveyi JMH597 AI-2 luminescence/OD600 ratio, 9 h; stronger effect = lower value; strain lacks LuxN and CqsS sensors; 0 = neutral-control median; in the data active = activity change below about -75%, passing the limit was not always enough;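 note: luminescence divided by OD600 gain over 9 h not by final OD600 alone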
CHT PAM = CHT positive allosteric modulators, primary screen, cell-based, membrane potential dye, choline EC20. High affinity choline transporter 1 (Homo sapiens), Q9GZV3. CHT-expressing cells; stronger effect = higher value; LV-AA mutant CHT in HEK293 cells. B-score at 10 µM. 310,000 compounds, 0.49% hits. AID 488977, 2010;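 active = initial fluorescence not abnormally high and integrated response B-score, plate-corrected, over 3 SD above library mean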
Target sequence (Q9GZV3 whole entry, looked up): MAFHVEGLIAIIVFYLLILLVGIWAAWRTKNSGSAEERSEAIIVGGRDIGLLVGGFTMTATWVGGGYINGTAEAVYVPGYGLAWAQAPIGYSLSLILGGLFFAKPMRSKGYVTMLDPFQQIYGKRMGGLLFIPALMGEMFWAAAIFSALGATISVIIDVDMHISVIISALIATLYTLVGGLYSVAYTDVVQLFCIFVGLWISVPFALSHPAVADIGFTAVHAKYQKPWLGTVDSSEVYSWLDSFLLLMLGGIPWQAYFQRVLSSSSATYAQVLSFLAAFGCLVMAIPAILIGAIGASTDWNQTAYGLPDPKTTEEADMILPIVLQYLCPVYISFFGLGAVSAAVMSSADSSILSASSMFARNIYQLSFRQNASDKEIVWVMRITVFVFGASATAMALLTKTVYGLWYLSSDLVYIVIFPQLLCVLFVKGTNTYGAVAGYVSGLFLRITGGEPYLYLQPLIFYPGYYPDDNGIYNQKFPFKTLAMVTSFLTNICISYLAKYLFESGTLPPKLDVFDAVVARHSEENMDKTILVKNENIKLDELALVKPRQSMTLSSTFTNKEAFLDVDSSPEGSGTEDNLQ
PREPL inh = PREPL enzyme inhibitors, primary screen, biochemical, fluorescence polarization. Prolyl endopeptidase-like (Homo sapiens), Q4J6C6. recombinant PREPL, fluorescence polarization activity-based probe. inhibition, % at 5.96 µM. 320,000 compounds, 0.68% hits. AID 2751, 2010; in the data active = inhibition above about 43%;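 note: 0% = enzyme with DMSO and 100% = wells lacking enzyme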
CHT block = inhibitors of human choline transporter CHT | High affinity choline transporter 1 (Homo sapiens), Q9GZV3 | CHT-expressing cells, membrane potential dye, choline response; stronger effect = lower value | B-score at 10 µM | 310,000 compounds, 0.86% hits;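 active = B-score over 3 SD under the library average, and starting fluorescence ratio not unusually high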;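 note: choline stimulus applied at its EC90 after an EC20 pre-addition; B-score computed on integrated fluorescence ratio after choline addition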
CHT block conf = CHT inhibitors, confirmation, cell-based, membrane potential dye, duplicate; shares compounds with CHT block; CHT-expressing cells, choline membrane potential dye; LV-to-AA substituted CHT, HEK293 cells; CHT activity remaining % of control (stronger effect = lower value), % at 10 µM; 2,400 compounds, 70% hits;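 active = choline transporter activity left, mean of duplicates at 10 µM, below buffer-only control mean minus 3 SD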;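 note: depolarization triggered by choline at its EC90 following an EC20 pre-addition; 0% = hemicholinium-3 full block and 100% = buffer-only control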
HEK293 CHT ctr = membrane potential effects in parental HEK293, counter-screen for CHT inhibitor project, cell-based, membrane potential dye; choline response; active = decrease or increase beyond buffer ±3SD; 2,400 compounds, 4% hits; membrane potential ratio readout (active if shifted either direction beyond buffer ±3SD; no single direction) at 10 µM; shares compounds with CHT block;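 note: parental cells lack the transporter so any hit is non-specific; ratio is peak minus trough fluorescence over baseline after EC90 choline challenge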
* hit, by the source's call; i = inactive; ? = inconclusive; · = no result shown. The list is not random: actives were taken first. Their share in the collection is about 5%.

SMILES	ALR inh	AI-2 QS mod	CHT PAM	PREPL inh	CHT block	CHT block conf	HEK293 CHT ctr
CC1(C(=O)N2CCC(CC3CC(c4ccc(Cl)cc4)=NO3)(C(=O)NCC3CCCCC3)CC2)CC1 (stereo unspecified)	-18	28	i	36	-5.2*	71%*	i
COc1ccc(NC2CCCN(C(=O)c3cccc(N(C)C)c3)C2)cc1 (stereo unspecified)	·	25	·	·	·	·	·
CC(=O)N(c1ccccc1)c1nc(/C=C/C(=O)Nc2c(C)cc(C)cc2C)cs1	9	25	i	-2	-5.3*	i	i
Clc1ccc(Nc2ncn[nH]2)c(Cl)c1	11	16	i	-14	i	·	·
CCCOc1ccc(C(=O)NNC(=S)NC(=O)c2cccs2)cc1	97*	?	i	1	-9.4*	i	i
COc1ccc(C(=O)CSc2nnc(-c3ccco3)n2C)cc1	25	34	i	-5	-5.4*	i	i
CC(Sc1ccccc1)C(=O)NNC(=O)c1ccncc1 (stereo unspecified)	·	-9	i	12	i	·	·
COc1ccc(OCCSc2nnc(C)n2-c2ccccc2)cc1	-5	13	i	22	-5*	i	i
C=CCn1cc(C(=O)N2CCN(c3ccccc3)CC2)c(=O)c2cc(S(=O)(=O)N3CCCC3)ccc21	17	-4	i	19	i	·	·
COc1cnc(-c2ccccn2)nc1N(C)c1ccccc1	·	-24	i	16	i	·	·
CCC(C)c1ccc(NC(=S)NC(C)C2CCCO2)cc1 (stereo unspecified)	9	-13	i	4	-8.3*	47%*	i
CCC[C@@H]1CCCC/C=C\CCCC(=O)OCCN1C(=O)OC(C)(C)C	-5	·	·	15	·	·	·
CCOC(=O)c1oc2nc(C(C)C)c3c(c2c1N)CCC3	-17	9	i	17	-5.2*	40%*	i
O=C(NC1CCCCC1)C(c1ccc2ncccc2c1)N(Cc1ccc(F)cc1)C(=O)c1ccc2c(c1)OCCO2 (stereo unspecified)	1	27	i	15	-7.5*	65%*	i
C=CCSc1nsc(NC(=O)Nc2ccc(F)cc2)n1	-1	7	i	12	-7.8*	i	i
CCCc1nc2oc(C(=O)OCC)c(N)c2c2c1COC(C)(C)C2	-12	6	i	8	-6.3*	33%*	i
Cc1ccc(Sc2ncccc2NC(=O)c2ccccc2Cl)cc1	-35	18	i	9	-5*	i	i
Cc1ccc(S(=O)(=O)N2CCCCC2C(=O)N2CCN(Cc3ccccc3)CC2)cc1 (stereo unspecified)	-14	16	i	14	-7.9*	37%*	-8.6*
CCN(CC)c1ccc(/C=N/NC(=O)c2ccco2)c(O)c1	97*	-27	i	3	-5.2*	i	i
CCc1noc(C)c1C(=O)Nc1ccccc1N1CCOCC1	-8	5	i	13	i	·	·
CCN(CCNC(=O)CN1CCN(Cc2ccc(Cl)cc2)C1=O)c1ccccc1	98*	5	i	40	-6.2*	66%*	i
CC(C)=CCN1CCN(Cc2cn(C(C)C)c3ccccc23)CC1CCO (stereo unspecified)	-8	15	i	-1	-5*	40%*	i

Screens as filed in PubChem BioAssay.
